Reference: PubChem BioAssay
Activity calls are given as the source filed them.

Experiments:
[1] = tested on: PRMT1 (protein arginine N-methyltransferase 1); assay: PRMT1 binders on small-molecule microarrays, primary screen, biochemical, small-molecule microarray, 635 nm fluorescence (AID 1088); details: small-molecule microarray binding, higher = more signal;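 also: binding of Prmt1 protein to compounds spotted on small-molecule microarray slides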
[2] = yeast growth modulation, basal conditions, primary screen, YJM789 clinical isolate, OD600, 24 h (AID 1089);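 also: growth of clinical yeast isolate S. cerevisiae YJM 789 seeded 1000 cells per well; test concentration not given here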; details: S. cerevisiae YJM789 growth, higher = more signal, called active from +8 up or from −8 down
[3] = fission yeast growth modulation, primary screen, strain 972, OD600, 24 h, no modulator (AID 1090);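 also: basal condition with compound alone and no growth modifier present; test concentration not given here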; details: S. pombe 972 growth, higher = more signal, called active from +8 up or from −8 down
[4] = S. cerevisiae growth modulation with rapamycin, primary screen, strain BY4716, OD600, 96 h (AID 1091); details: higher = more signal, called active from +8 up or from −8 down; also: test concentration not given here
[5] = molecular target: Torsin-1A-interacting protein 2 (Homo sapiens) (UniProt Q8NFQ8); assay: LULL1 binders on small-molecule microarray, primary screen, cell lysate, human LULL1 lysate, 635/667 nm fluorescence (AID 1092); details: hLULL1 lysate binding, 635 nm fluorescence, higher = more signal;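 also: probe is lysate of COS7 cells overexpressing human LULL1; score merges per-feature 667 nm fluorescence with signal-to-noise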
Chain of Torsin-1A-interacting protein 2 (Homo sapiens) (Q8NFQ8 whole entry, looked up): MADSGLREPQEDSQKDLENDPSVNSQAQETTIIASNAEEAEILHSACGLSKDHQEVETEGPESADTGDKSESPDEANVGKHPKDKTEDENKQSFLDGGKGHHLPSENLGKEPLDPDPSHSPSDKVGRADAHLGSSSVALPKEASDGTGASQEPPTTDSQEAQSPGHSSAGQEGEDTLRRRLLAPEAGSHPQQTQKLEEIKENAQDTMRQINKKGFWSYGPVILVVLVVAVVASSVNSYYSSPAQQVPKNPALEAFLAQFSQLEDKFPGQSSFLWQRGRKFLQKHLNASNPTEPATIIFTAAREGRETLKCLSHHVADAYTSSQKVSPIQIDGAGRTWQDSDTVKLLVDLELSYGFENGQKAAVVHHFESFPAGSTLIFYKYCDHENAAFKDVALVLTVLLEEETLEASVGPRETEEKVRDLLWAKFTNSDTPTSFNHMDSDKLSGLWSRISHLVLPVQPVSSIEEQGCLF

[6] = E. coli growth modulation, two-sided OD650, primary screen, E. coli filamentation project, strain DRC41, 24 h (AID 1093); details: OD650, 24 h, higher = more signal, called active from +8 up or from −8 down;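 also: MC1000 strain lacking acrAB efflux and sulA so SOS filamentation is blocked; test concentration not given here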
[7] = small-molecule microarray binders of probe aLefty2, primary screen, biochemical, biotinylated probe, 635/667 nm fluorescence (AID 1094); details: higher = more signal;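 also: score merges spot fluorescence near 667 nm with spot signal-to-noise ratio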
[8] = tested on: Noggin (protein binding on small-molecule microarray); assay: Noggin binders on small-molecule microarray, primary screen, biochemical, 635/667 nm fluorescence (AID 1095); details: 635 nm fluorescence, higher = more signal;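 also: score merges 667 nm feature fluorescence with signal to noise over triplicate slides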
[9] = molecular target: Neurogenic locus notch homolog protein 3 (Homo sapiens) (UniProt Q9UM47); assay: NOTCH3 binders on small-molecule microarray, primary screen, biochemical, 635/667 nm fluorescence (AID 1096); details: NOTCH3 binding, 635 nm fluorescence, higher = more signal
Chain of Neurogenic locus notch homolog protein 3 (Homo sapiens) (Q9UM47 whole entry, looked up): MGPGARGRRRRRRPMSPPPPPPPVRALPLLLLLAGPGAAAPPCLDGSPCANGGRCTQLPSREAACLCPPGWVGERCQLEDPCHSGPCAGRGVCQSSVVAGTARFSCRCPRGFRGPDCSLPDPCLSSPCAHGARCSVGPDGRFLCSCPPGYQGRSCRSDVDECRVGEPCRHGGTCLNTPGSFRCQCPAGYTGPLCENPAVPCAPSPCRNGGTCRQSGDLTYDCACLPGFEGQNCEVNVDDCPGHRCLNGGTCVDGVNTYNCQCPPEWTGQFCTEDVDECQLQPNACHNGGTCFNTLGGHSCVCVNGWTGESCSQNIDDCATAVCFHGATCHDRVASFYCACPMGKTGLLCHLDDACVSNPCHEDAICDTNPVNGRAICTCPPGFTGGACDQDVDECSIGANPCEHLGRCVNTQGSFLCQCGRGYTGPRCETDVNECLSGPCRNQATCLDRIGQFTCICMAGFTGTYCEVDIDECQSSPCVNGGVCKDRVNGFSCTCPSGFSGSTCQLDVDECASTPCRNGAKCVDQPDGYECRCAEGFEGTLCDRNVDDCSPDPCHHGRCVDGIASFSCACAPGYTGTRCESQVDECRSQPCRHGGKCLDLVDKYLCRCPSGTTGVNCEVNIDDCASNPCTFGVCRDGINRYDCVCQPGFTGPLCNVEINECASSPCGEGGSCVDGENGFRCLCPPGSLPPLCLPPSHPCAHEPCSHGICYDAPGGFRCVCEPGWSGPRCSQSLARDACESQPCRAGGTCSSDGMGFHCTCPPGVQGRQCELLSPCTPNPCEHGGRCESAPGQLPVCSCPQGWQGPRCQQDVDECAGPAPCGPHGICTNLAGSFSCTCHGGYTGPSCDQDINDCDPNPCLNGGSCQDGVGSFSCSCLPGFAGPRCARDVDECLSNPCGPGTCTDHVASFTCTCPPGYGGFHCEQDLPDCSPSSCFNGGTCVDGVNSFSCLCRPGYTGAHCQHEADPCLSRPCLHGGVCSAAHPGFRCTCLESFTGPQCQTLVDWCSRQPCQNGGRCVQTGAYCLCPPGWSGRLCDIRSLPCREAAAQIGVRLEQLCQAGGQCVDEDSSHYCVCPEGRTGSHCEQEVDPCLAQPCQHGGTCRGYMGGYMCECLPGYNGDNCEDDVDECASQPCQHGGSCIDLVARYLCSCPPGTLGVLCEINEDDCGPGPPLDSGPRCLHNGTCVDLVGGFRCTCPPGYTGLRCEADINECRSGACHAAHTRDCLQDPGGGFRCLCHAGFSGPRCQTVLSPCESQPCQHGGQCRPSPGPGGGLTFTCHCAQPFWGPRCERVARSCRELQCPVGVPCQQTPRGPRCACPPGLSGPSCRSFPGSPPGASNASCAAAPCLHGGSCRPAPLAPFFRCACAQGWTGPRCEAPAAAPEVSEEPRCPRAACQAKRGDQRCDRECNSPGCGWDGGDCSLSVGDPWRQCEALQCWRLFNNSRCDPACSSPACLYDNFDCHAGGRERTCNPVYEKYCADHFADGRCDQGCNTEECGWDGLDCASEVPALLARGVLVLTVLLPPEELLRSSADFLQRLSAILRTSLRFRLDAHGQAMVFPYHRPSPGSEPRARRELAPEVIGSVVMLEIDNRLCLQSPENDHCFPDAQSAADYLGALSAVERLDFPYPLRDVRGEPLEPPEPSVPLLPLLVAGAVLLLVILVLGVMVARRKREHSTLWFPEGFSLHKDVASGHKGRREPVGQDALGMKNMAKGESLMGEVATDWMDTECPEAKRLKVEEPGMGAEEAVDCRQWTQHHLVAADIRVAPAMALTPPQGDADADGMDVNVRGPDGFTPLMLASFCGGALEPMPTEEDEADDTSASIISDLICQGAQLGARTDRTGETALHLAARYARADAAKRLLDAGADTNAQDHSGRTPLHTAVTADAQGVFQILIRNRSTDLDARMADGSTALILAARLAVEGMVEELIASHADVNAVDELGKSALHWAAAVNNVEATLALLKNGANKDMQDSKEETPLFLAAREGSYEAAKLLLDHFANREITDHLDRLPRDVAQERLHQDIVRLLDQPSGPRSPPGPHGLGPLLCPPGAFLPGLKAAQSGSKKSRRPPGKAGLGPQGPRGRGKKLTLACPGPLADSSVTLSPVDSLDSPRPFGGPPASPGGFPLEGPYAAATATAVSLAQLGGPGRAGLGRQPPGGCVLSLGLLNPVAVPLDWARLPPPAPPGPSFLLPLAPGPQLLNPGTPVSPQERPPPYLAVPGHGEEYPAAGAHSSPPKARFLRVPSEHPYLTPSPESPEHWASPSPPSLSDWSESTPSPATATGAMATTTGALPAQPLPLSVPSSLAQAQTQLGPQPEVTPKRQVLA

[10] = small-molecule microarray binders of probe aEGFR, primary screen, biochemical, biotinylated probe, 635/667 nm fluorescence (AID 1097); details: higher = more signal;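 also: probe is a biotinylated anti-EGFR antibody binding compounds printed on slides; score combines fluorescence near 667 nm and signal to noise of each spot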
[11] = tested on: Plasmodium falciparum Sir2 (PF13_0152, Sir2A); assay: pfSir2 binders on small-molecule microarrays, primary screen, biochemical, small-molecule microarray, 635 nm fluorescence (AID 1098); details: small-molecule microarray binding, fluorescence 635 nm; higher = more signal;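 also: score merges spot fluorescence intensity with its signal-to-noise ratio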
[12] = small-molecule microarray binders of probe aDKK1, primary screen, biochemical, biotinylated probe, 635/667 nm fluorescence (AID 1099); details: higher = more signal;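 also: score merges 667nm spot fluorescence with signal to noise across triplicate slides; reference of the scale not given here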
[13] = small-molecule microarray binders of probe aCHRDL2, primary screen, biochemical, biotinylated probe, 635/667 nm fluorescence (AID 1100); details: higher = more signal
[14] = splicing luciferase reporter signal modulators, primary screen, spliceosome inhibition project, cell-based, HEK293, splice +/- reporter (AID 1101); details: luminescence, 24 h, higher = more signal, called active from +8 up or from −8 down;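 also: HEK293 cells carrying a splicing-competent luciferase reporter gene; test concentration not given here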
[15] = molecular target: Fibroblast growth factor 10 (Homo sapiens) (UniProt O15520); assay: FGF10 binders on small-molecule microarrays, primary screen, biochemical, small-molecule microarray, 635 nm fluorescence (AID 1102); details: FGF10 binding, fluorescence 635 nm, higher = more signal
Chain of Fibroblast growth factor 10 (Homo sapiens) (O15520 whole entry, looked up): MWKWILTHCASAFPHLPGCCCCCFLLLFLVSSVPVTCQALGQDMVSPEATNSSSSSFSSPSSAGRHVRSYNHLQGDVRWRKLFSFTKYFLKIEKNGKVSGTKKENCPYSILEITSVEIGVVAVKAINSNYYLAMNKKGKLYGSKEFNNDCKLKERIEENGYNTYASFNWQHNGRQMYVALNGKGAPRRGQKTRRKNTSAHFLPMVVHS

[16] = tested on: glycogen synthase kinase-3 (GSK3A per assay name; protocol says GSK3B); assay: GSK3 binders on small-molecule microarrays, primary screen, biochemical, small-molecule microarray, 635 nm fluorescence, GSK3A (AID 1103); details: small-molecule microarray binding, fluorescence 635 nm; higher = more signal; also: the record names both GSK3A and GSK3B
[17] = molecular target: Epidermal growth factor receptor (Homo sapiens) (UniProt P00533); assay: EGFR binders on small-molecule microarrays, primary screen, biochemical, small-molecule microarray, 635 nm fluorescence (AID 1104); details: EGFR binding, higher = more signal;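 also: score merges 667 nm emission intensity with spot signal to noise over triplicate slides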
Chain of Epidermal growth factor receptor (Homo sapiens) (P00533 whole entry, looked up): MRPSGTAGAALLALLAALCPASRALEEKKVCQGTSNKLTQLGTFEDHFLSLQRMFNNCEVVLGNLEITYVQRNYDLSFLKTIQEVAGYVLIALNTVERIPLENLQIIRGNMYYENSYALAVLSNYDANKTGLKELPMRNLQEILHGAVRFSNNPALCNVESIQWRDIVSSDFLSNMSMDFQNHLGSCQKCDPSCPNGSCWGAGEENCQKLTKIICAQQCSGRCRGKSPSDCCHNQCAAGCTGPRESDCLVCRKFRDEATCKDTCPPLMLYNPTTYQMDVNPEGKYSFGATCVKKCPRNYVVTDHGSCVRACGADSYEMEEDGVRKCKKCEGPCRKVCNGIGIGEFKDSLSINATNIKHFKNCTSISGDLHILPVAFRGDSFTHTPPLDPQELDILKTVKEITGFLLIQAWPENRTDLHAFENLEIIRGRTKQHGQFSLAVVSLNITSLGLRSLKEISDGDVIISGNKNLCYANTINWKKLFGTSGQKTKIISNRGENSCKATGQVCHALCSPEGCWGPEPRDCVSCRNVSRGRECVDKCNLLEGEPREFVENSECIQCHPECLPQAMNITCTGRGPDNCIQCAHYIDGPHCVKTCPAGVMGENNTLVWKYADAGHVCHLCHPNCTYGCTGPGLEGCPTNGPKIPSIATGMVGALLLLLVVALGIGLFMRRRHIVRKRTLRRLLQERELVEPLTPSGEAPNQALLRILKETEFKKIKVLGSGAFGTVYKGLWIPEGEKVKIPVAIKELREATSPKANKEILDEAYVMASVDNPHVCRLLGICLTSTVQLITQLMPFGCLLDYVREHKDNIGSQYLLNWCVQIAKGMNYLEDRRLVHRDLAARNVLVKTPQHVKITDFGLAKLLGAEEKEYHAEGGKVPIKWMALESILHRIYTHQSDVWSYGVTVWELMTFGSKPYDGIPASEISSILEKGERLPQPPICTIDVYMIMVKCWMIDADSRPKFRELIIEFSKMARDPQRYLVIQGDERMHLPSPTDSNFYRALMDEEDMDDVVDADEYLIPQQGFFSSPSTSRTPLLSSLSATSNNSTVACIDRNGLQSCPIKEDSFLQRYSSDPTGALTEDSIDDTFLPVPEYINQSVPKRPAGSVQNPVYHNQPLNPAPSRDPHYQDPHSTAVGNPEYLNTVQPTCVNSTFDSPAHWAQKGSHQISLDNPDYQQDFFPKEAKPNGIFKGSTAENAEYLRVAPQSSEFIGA

[18] = molecular target: Follistatin-related protein 3 (Homo sapiens) (UniProt O95633); assay: FSTL3 binders on small-molecule microarrays, primary screen, biochemical, small-molecule microarray, 635 nm fluorescence (AID 1105); details: FSTL3 binding, higher = more signal;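 also: score merges emission near 667 nm and signal to noise per printed spot across three slides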
Chain of Follistatin-related protein 3 (Homo sapiens) (O95633 whole entry, looked up): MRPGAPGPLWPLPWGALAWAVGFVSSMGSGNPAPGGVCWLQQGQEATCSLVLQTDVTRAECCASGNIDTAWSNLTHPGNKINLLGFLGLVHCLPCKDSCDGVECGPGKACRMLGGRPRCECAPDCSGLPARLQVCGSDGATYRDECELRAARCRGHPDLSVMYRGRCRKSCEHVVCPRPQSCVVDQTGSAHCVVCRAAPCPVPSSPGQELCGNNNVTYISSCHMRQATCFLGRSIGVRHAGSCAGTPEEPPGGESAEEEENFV

[19] = molecular target: Dickkopf-related protein 1 (Homo sapiens) (UniProt O94907); assay: DKK1 binders on small-molecule microarrays, primary screen, biochemical, small-molecule microarray, 635 nm fluorescence scan (AID 1106); details: DKK1 binding, higher = more signal;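 also: score merges emission near 667 nm with signal to noise over three replicate slides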
Chain of Dickkopf-related protein 1 (Homo sapiens) (O94907 whole entry, looked up): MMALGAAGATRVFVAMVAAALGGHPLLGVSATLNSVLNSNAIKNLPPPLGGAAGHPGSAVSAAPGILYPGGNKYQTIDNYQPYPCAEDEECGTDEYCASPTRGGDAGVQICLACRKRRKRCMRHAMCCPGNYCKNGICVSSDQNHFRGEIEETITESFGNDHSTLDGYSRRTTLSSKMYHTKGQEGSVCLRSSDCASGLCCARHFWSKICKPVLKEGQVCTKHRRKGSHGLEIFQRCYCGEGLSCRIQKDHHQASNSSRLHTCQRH

[20] = tested on: Inhibin beta A chain (activin A); assay: INHBA (activin A) binders on microarrays, primary screen, biochemical, small-molecule microarray, 635 nm fluorescence scan (AID 1107); details: small-molecule microarray binding, higher = more signal;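 also: mouse activin A protein probed at 4.33 µg/mL on printed slides; score merges bound-protein fluorescence near 667 nm with spot signal-to-noise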

Compound: O=C(NCCN1CCOCC1)[C@@H]1c2ccccc2C(=O)N(Cc2cc(C(F)(F)F)cc(C(F)(F)F)c2)[C@H]1c1ccc(CO)cc1
- composite z-score [1]: 1.56
- z-score [2]: 0.764 (inactive)
- z-score [3]: -0.091 (inactive)
- z-score [4]: 0.0371 (inactive)
- composite z-score [5]: 2.37
- z-score [6]: 0.339 (inactive)
- composite z-score [7]: -0.0856
- composite z-score [8]: -0.901
- composite z-score [9]: -0.578
- composite z-score [10]: -0.0744
- composite z-score [11]: 1.51
- composite z-score [12]: 0.254
- composite z-score [13]: 0.851
- z-score [14]: 0.91 (inactive)
- composite z-score [15]: -1.17
- composite z-score [16]: -0.332
- composite z-score [17]: -1.35
- composite z-score [18]: -1.55
- composite z-score [19]: -1.23
- composite z-score [20]: -1.54

Compound: COc1ccc([C@H]2C[C@H]3C(Br)=C[C@@]2(CO)C(=O)[C@]32CO2)cc1
- composite z-score [1]: -0.855
- z-score [2]: -0.658 (inactive)
- z-score [3]: -3.35 (inactive)
- z-score [4]: 0.241 (inactive)
- composite z-score [5]: -0.274
- z-score [6]: -0.687 (inactive)
- composite z-score [7]: 0.0395
- composite z-score [8]: -0.472
- composite z-score [9]: -0.534
- composite z-score [10]: -0.0799
- composite z-score [11]: -0.194
- composite z-score [12]: -0.118
- composite z-score [13]: 0.565
- z-score [14]: -0.206 (inactive)
- composite z-score [15]: -0.0884
- composite z-score [16]: -0.516
- composite z-score [17]: 0.197
- composite z-score [18]: -0.387
- composite z-score [19]: -0.198
- composite z-score [20]: 1.32

Compound: C=CCC(OC(C)=O)[C@@H]1[C@@H](N(Cc2ccc(-c3cccc(C(F)(F)F)c3)o2)C(=O)Cc2ccc(OC)cc2)c2cc(OCCCO)ccc2N1C(=O)c1ccc2ccccc2c1 (stereo not given in full)
- composite z-score [1]: -0.485
- z-score [2]: 0.514 (inactive)
- z-score [3]: 0.428 (inactive)
- z-score [4]: -0.645 (inactive)
- composite z-score [5]: 0.589
- z-score [6]: 0.315 (inactive)
- composite z-score [7]: 0.0079
- composite z-score [8]: 0.397
- composite z-score [9]: 0.035
- composite z-score [10]: -0.127
- composite z-score [11]: 0.403
- composite z-score [12]: -0.179
- composite z-score [13]: 0.577
- z-score [14]: -0.814 (inactive)
- composite z-score [15]: -0.344
- composite z-score [16]: -1.46
- composite z-score [17]: -0.488
- composite z-score [18]: 0.195
- composite z-score [19]: -0.298
- composite z-score [20]: 1.39

Compound: COCCOC(=O)N1C(=O)[C@@]2(c3ccccc31)[C@H](C(=O)N1CCCCCCC1)[C@H]1C(=O)O[C@H](c3ccccc3)[C@H](c3ccccc3)N1[C@@H]2c1ccc(OCCO)cc1
- composite z-score [1]: 1.54
- z-score [2]: 1.9 (inactive)
- z-score [3]: 1.62 (inactive)
- z-score [4]: 4.28 (inactive)
- composite z-score [5]: 4.99
- z-score [6]: -0.348 (inactive)
- composite z-score [7]: 1.98
- composite z-score [8]: 2.22
- composite z-score [9]: 1
- composite z-score [10]: 1.38
- composite z-score [11]: 2.08
- composite z-score [12]: 3.12
- composite z-score [13]: 1.76
- z-score [14]: -0.69 (inactive)
- composite z-score [15]: 1.69
- composite z-score [16]: 1.49
- composite z-score [17]: 2.05
- composite z-score [18]: 1.79
- composite z-score [19]: 2.72
- composite z-score [20]: 1.77

Compound: C=C(CCCC)C(=O)CC[C@H](OC(=O)c1cccnc1)c1ccc(OCCO)cc1
- composite z-score [1]: 0.417
- z-score [2]: 0.0275 (inactive)
- z-score [3]: -3.48 (inactive)
- z-score [4]: 0.364 (inactive)
- composite z-score [5]: 0.434
- z-score [6]: 0.02 (inactive)
- composite z-score [7]: -0.0547
- composite z-score [8]: 0.134
- composite z-score [9]: -0.364
- composite z-score [10]: 0.0089
- composite z-score [11]: 0.142
- composite z-score [12]: -0.117
- composite z-score [13]: 0.27
- z-score [14]: 0.98 (inactive)
- composite z-score [15]: -0.0659
- composite z-score [16]: -0.0084
- composite z-score [17]: -0.317
- composite z-score [18]: -0.173
- composite z-score [19]: 0.183
- composite z-score [20]: 0.877

Compound: [N-]=[N+]=Nc1ccccc1[C@H]1OC(c2ccc(OCCCO)cc2)=N[C@@]1(Cc1ccccc1)C(=O)N1CCOCC1
- composite z-score [1]: 1.46
- z-score [2]: -1.44 (inactive)
- z-score [3]: -1.02 (inactive)
- z-score [4]: 1.91 (inactive)
- composite z-score [5]: 3.23
- z-score [6]: 0.551 (inactive)
- composite z-score [7]: 0.275
- composite z-score [8]: 0.449
- composite z-score [9]: 1.15
- composite z-score [10]: 0.0881
- composite z-score [11]: 1.43
- composite z-score [12]: 1.14
- composite z-score [13]: 1.08
- z-score [14]: 0.439 (inactive)
- composite z-score [15]: 1.31
- composite z-score [16]: 0.921
- composite z-score [17]: 0.73
- composite z-score [18]: 1.07
- composite z-score [19]: 0.477
- composite z-score [20]: 1.11

Compound: OCC1C=C(/C=C/c2ccccc2)CN1Cc1ccccc1Br (stereo not given)
- composite z-score [1]: 0.94
- z-score [2]: -0.486 (inactive)
- z-score [3]: -11.3 (active)
- z-score [4]: -1.4 (inactive)
- composite z-score [5]: 1.44
- z-score [6]: 1.58 (inactive)
- composite z-score [7]: 0.0265
- composite z-score [8]: 0.876
- composite z-score [9]: 0.854
- composite z-score [10]: 0.0339
- composite z-score [11]: 1.1
- composite z-score [12]: 0.296
- composite z-score [13]: -0.241
- z-score [14]: 0.103 (inactive)
- composite z-score [15]: 1.18
- composite z-score [16]: 0.86
- composite z-score [17]: 0.357
- composite z-score [18]: 1.37
- composite z-score [19]: 1.12
- composite z-score [20]: 0.692

Compound: O=C(O)C1N=C(c2ccc(OCCCO)cc2)N(c2ccccc2)O1 (stereo not given)
- composite z-score [1]: 1.49
- z-score [2]: -0.371 (inactive)
- z-score [3]: 0.651 (inactive)
- z-score [4]: -0.377 (inactive)
- composite z-score [5]: 2.03
- z-score [6]: 0.281 (inactive)
- composite z-score [7]: 0.0399
- composite z-score [8]: 0.306
- composite z-score [9]: 0.12
- composite z-score [10]: -0.0828
- composite z-score [11]: 0.524
- composite z-score [12]: 0.187
- composite z-score [13]: 0.391
- z-score [14]: -0.303 (inactive)
- composite z-score [15]: 1.22
- composite z-score [16]: 0.472
- composite z-score [17]: 0.327
- composite z-score [18]: 0.285
- composite z-score [19]: -0.0405
- composite z-score [20]: 0.712

Compound: N#Cc1ccc(C(O)C2C=CC3C(=O)N(c4ccccc4)C(=O)C3N2Nc2ccccc2F)cc1 (stereo not given)
- composite z-score [1]: 0.713
- z-score [2]: -0.413 (inactive)
- z-score [3]: 0.135 (inactive)
- z-score [4]: -0.851 (inactive)
- composite z-score [5]: 2.93
- z-score [6]: 0.246 (inactive)
- composite z-score [7]: -0.113
- composite z-score [8]: 0.339
- composite z-score [9]: 0.972
- composite z-score [10]: 0.0262
- composite z-score [11]: 1.65
- composite z-score [12]: -0.0589
- composite z-score [13]: 0.267
- z-score [14]: -1.37 (inactive)
- composite z-score [15]: 0.877
- composite z-score [16]: 0.849
- composite z-score [17]: 0.77
- composite z-score [18]: 0.746
- composite z-score [19]: -0.116
- composite z-score [20]: 0.299

Compound: COCCOC(=O)N1C(=O)[C@@]2(c3cc(C#CCCO)ccc31)[C@H](c1ccc(OCCO)cc1)N1[C@H](c3ccccc3)[C@H](c3ccccc3)OC(=O)[C@H]1[C@@H]2C(N)=O
- composite z-score [1]: 1.54
- z-score [2]: 2.66 (inactive)
- z-score [3]: 0.245 (inactive)
- z-score [4]: 6.06 (inactive)
- composite z-score [5]: 2.78
- z-score [6]: 0.719 (inactive)
- composite z-score [7]: -0.0383
- composite z-score [8]: 0.626
- composite z-score [9]: 1.08
- composite z-score [10]: -0.0436
- composite z-score [11]: 0.923
- composite z-score [12]: 0.0909
- composite z-score [13]: -0.0603
- z-score [14]: -1.59 (inactive)
- composite z-score [15]: 0.874
- composite z-score [16]: 1.3
- composite z-score [17]: 0.587
- composite z-score [18]: 0.829
- composite z-score [19]: 0.441
- composite z-score [20]: 0.257
